Six molecules from PubChem BioAssay can be followed below.

Each structure is given as a SMILES string. Where “and” joins values, the source holds several entries; their conditions need not be identical. Equal values may be shown once. Inconclusive results are not listed. Calls of active or inactive are those of the source. Unless noted, cut-off not given; nearly all actives show AC50 up to about 30 µM.

A short description of assay [1]: Wnt pathway potentiators raising nuclear beta-catenin – imaging, WNT3A-conditioned medium, mouse C2C12, NPC library, primary screen (AID 1117326; in the data active means nuclear beta-catenin stimulation mostly above about 4.2%, no sharp cut-off; inactive means mostly below about 10%). The following applies: stronger effect = higher value.
A short description of assay [2]: stimulators of insulin release from INS-1E, primary screen, cell-based, 5 mM glucose, NPC library (AID 1117329;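 active means compound raises insulin release from rat beta cells at 5 mM glucose, no numeric limit stated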). The conditions noted are these: rat INS-1E insulin secretion, at 10 µM, stronger effect = higher value.
The nature of assay [3]: growth inhibition of GSK3B-pretreated HCT116 cells – cell-based, CellTiter-Glo, 0.2 to 20 µM (AID 1117336;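 active means compounds lowering colon cancer cell viability after pretreatment blocking the GSK3B kinase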). The conditions noted are these: HCT116 viability after GSK3B inhibitor, at 20 µM, stronger effect = higher value. (In general: In ATP-based viability assays light output follows the ATP content of the culture.)
A short description of assay [4]: inhibition of endothelial tube formation, primary screen, imaging, VEGF stimulated, CD31 staining, tube area, NPC library (AID 1117340;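 active means compound that reduces growth-factor-driven endothelial tube area in a mixed cell culture, no cutoff stated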). The following applies: VEGF-stimulated ADSC/ECFC co-culture, at 10 µM, stronger effect = higher value.
A short description of assay [5]: GLP1 release stimulators, primary, NCI-H716, NPC library (AID 1117341;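 active means compound raises GLP1 secretion from the human gut endocrine cells, with no numeric limit stated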). The following applies: NCI-H716 cells, at 10 µM, stronger effect = higher value.
A short description of assay [6]: HCT116 colon cancer cell growth inhibition, primary screen, CellTiter-Glo luminescence, NPC library (AID 1117342;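 active means compounds that lower survival of HCT116 colon cancer cells in the luminescence readout, no numeric limit stated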). The conditions noted are these: at 20 µM (top of the series).
A short description of assay [7]: reduced SW480 viability measured with CellTiter-Glo, NPC library, primary (AID 1117343;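 active means compounds that lower viability of the colon cancer cells in the luminescence readout, with no numeric limit stated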). The following applies: CellTiter-Glo luminescence; at 20 µM (top of the series) unless noted.
Assay [8] can be described thus: NPC library primary testing for decreased DLD-1 cell viability via CellTiter-Glo (AID 1117346;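 active means compounds that lower survival of DLD-1 colon cancer cells in the luminescence readout, no cutoff given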). The following applies: DLD-1 viability, CellTiter-Glo luminescence; at 20 µM (top of the series).
Assay [9] is described as follows: viability loss in pontine glioma line – cell-based, JHH-DIPG-1, MIPE4.0, CellTiter-Glo, qHTS, dose response (AID 1347062; cut-off not given, nearly all actives have AC50 up to about 27 µM;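 on AC50: cells exposed to compound for two days before readout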). The conditions noted are these: JHH-DIPG-1 viability, CellTiter-Glo ATP luminescence.
Assay [10] is described as follows: viability loss in pontine glioma line – cell-based, SU-DIPG-IV, MIPE4.0, CellTiter-Glo, qHTS, dose response (AID 1347063).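 Further: compound exposure lasted 48 hours before the viability readout.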 The conditions noted are these: CellTiter-Glo ATP luminescence.
Assay [11] can be described thus: growth inhibition of DIPG cells – cell-based, MIPE4.0 library, CellTiter-Glo luminescence, qHTS (AID 1347066).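 Further: cells exposed to compound for 48 hours before readout.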 The conditions noted are these: SU-DIPG-VI viability, CellTiter-Glo ATP luminescence.
Assay [12] is described as follows: MELAS cybrid and Rieske KO viability enhancers – cell-based, MELAS cybrids, Rieske KO mouse fibroblasts, CellTiter-Glo, primary screen (AID 1508586;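 active means mean z-score across replicates of 1.96 or higher in either the MELAS or the Rieske mutant cell line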;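 further: z relative to plate mean and SD of compound and empty wells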). The following applies: low glucose.
The nature of assay [13]: viability loss with induced miR-34 in A549 – imaging, A549 dox-inducible miR-34, nuclei and caspase counts, primary screen (AID 1347080;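 active means compounds whose cell count with miR-34 switched on is under 0.7 times the count with it off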). The conditions noted are these: A549 miR-34 inducible, Hoechst nuclei count, 48 h.
Assay [14] in a line: P. berghei load reduction in hepatocytes – cell-based, HepG2, luciferase luminescence, HepG2 viability, primary screen (AID 624349; in the data active means parasite load remaining mostly below about 12%, no sharp cut-off; inactive means mostly above about 10%;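 further: 100% = mean of DMSO negative control wells on the same plate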). The following applies: P. berghei liver stage in HepG2, luciferase luminescence, concentration not given here; parasite load remaining: stronger effect = lower value; viability: measured here: HepG2 viability without parasites.
Assay [15] is described as follows: JHH-DIPG-1 glioma cell viability, MIPE5.0 library, CellTiter-Glo luminescence, qHTS (AID 1347067; cut-off not given, nearly all actives have AC50 up to about 26 µM;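 further: cells exposed to compound for 48 hours before readout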). The conditions noted are these: JHH-DIPG-1 glioma viability, CellTiter-Glo ATP luminescence.
Assay [16] can be described thus: growth inhibition of DIPG cells – cell-based, MIPE5.0 library, qHTS (AID 1347068; cut-off not given, nearly all actives have IC50 up to about 30 µM). The conditions noted are these: SU-DIPG-XXV viability. (In qHTS, concentration-response curves come from the screen itself.)
Assay [17] can be described thus: galactose survival enhancers in mitochondrial complex I cybrids – cell-based, galactose medium, ATP luminescence, primary screen (AID 1645843;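 active means z-score of at least 1.8 in each of two replicates, scored against plate mean and spread of sample wells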;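 further: positive z means more ATP and so rescue of galactose-driven cybrid death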). The conditions noted are these: complex I mutant cybrid cells, 72 h, stronger effect = higher value.
Assay [18] is described as follows: viability loss in pontine glioma line – cell-based, SU-DIPG-XXV, MIPE5.0, CellTiter-Glo, qHTS, dose response (AID 1347065; cut-off not given, nearly all actives have AC50 up to about 26 µM;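 further: cells exposed to compound for 48 hours before ATP readout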). The following applies: CellTiter-Glo ATP luminescence.
The mark [19] stands for this setting: MELAS cybrid survival, CellTiter-Glo 48 h, stronger effect = higher value.
The mark [20] stands for this setting: Rieske KO mouse fibroblast survival, CellTiter-Glo 72 h.
[21] abbreviates: stronger effect = lower value, cell number ratio, induced over uninduced.
Setting [22] is: measured here: relative caspase fold change +Dox/-Dox.
[23] abbreviates: measured here: total cells with miR-34 induction, stronger effect = lower value.
Where [24] appears, read: measured here: total cells without miR-34 induction.

As for `CN1C[C@H]2c3ccccc3Oc3ccc(Cl)cc3[C@@H]2C1`, the nuclear beta-catenin stimulation was 0.7% (inactive) in [1] (at 10 µM) and -0.7% in assay [1] (stimulation, at 2 µM). In addition, the insulin secretion stimulation in [2] was 9% (inactive). In assay [3], the viability decrease is 30.4% (inactive). Moreover, in [4], the tube area decrease was 28.3% (inactive). Also, in [5], the GLP1 secretion stimulation was 4.4% (inactive). For the same molecule, the inhibition of viability in [6] was 39.3% (inactive). Also, the figures for the viability decrease (inhibition) in assay [7] and in assay [8] were 80.6% (active) and 34.3% (inactive), respectively. Also, the call in assay [9], in [10] and in assay [11] was inactive. Moreover, the values for the z-score in assay [12] (setting [19]) and in assay [12] (setting [20]) were 0.874 (inactive) and 0.408, respectively.
On to `O=C(O)[C@H](O)c1ccccc1`, for which the nuclear beta-catenin stimulation is 3.7% (inactive) in [1] (at 10 µM) and 3.1% in assay [1] (stimulation, at 2 µM). Moreover, the insulin secretion stimulation in assay [2] was -0.6% (inactive). For the same molecule, the viability decrease in assay [3] is -6.9% (inactive). Moreover, the tube area decrease in assay [4] was -9.1% (inactive). Further, the GLP1 secretion stimulation in assay [5] was 1.8% (inactive). Moreover, the inhibition of viability in assay [6] was -5.47% (inactive). Besides, the viability decrease (inhibition) in [7] was -30.4% (inactive); in assay [8], -21.9% (inactive). Besides, the fold change in assay [13] (setting [21]) was 0.975 (inactive); in [13] (setting [22]) it was 0.478. Further, the cell count in assay [13] (setting [23]) stood at 5430; in assay [13] (setting [24]), 5570.
For the molecule `Cc1c(C)c2c(c(C)c1O)CCC(C)(COc1ccc(CC3SC(=O)NC3=O)cc1)O2` (configuration not stated), the parasite load remaining in assay [14] was 65.9% (inactive) and 36.4% (inactive). The viability (in general, a read-out of living cells in per cent, often relative to untreated cells) in assay [14] was 207% and 95%. Moreover, the nuclear beta-catenin stimulation in assay [1] (at 10 µM) was 1.2% (inactive); in assay [1] (stimulation, at 2 µM) it was 10.4%. In addition, the insulin secretion stimulation in assay [2] is 1.4% (inactive). Moreover, in assay [3], the viability decrease was 88.4% (active). For the same molecule, the tube area decrease in assay [4] is 99.4% (active). Moreover, the GLP1 secretion stimulation in assay [5] was 11.9% (inactive). Moreover, in assay [6], the inhibition of viability was 55.4% (active). Further, the viability decrease (inhibition) is 110% (active) in assay [7] and 101% (active) in assay [8]. The molecule was classed as inactive in assay [9], in assay [11], in [15] and in assay [16]. Besides, the fold change in assay [13] (setting [21]) is 1.09 (inactive) and 0.933 (inactive) and 0.824 (inactive); in assay [13] (setting [22]), 0.891 and 4.13 and 1.35. For the same molecule, the cell count in assay [13] (setting [23]) is 6090 and 11900 and 7450; in assay [13] (setting [24]), 5600 and 12700 and 9040. The z-score is -0.456 (inactive) and 0.16 (inactive) in assay [12] (setting [19]); 0.0968 and -0.894 in assay [12] (setting [20]); 0.175 (inactive) in [17].
Take `CC=CC1=C(C(=O)O)N2C(=O)[C@@H](NC(=O)[C@H](N)c3ccc(O)cc3)[C@H]2SC1`: the nuclear beta-catenin stimulation in assay [1] (at 10 µM) is 1% (inactive); in assay [1] (stimulation, at 2 µM) it was 2.9%. In addition, the insulin secretion stimulation in assay [2] is -0.3% (inactive). Also, the viability decrease in assay [3] was 4.9% (inactive). For the same molecule, the tube area decrease in assay [4] is -8.9% (inactive). Besides, the GLP1 secretion stimulation in assay [5] is -4% (inactive). In addition, in [6], the inhibition of viability is 41.6% (inactive). Besides, the figures for the viability decrease (inhibition) in [7] and in assay [8] were 45.4% (inactive) and 33.9% (inactive), respectively. Besides, the call in assay [9], in assay [10] and in assay [11] was inactive.
Turning to `CCCCCCOC(=O)NC(=N)c1ccc(NCc2nc3cc(C(=O)N(CCC(=O)OCC)c4ccccn4)ccc3n2C)cc1`, the nuclear beta-catenin stimulation in assay [1] (at 10 µM) was 2.7% (inactive); in [1] (stimulation, at 2 µM), 2.3%. Also, the insulin secretion stimulation in assay [2] is 0.9% (inactive). Moreover, the viability decrease in [3] is 78.3% (active). Moreover, the tube area decrease in assay [4] was -1.4% (inactive). Besides, the GLP1 secretion stimulation in assay [5] was -2.6% (inactive). Also, the inhibition of viability in assay [6] was 118% (active). Besides, the values for the viability decrease (inhibition) in assay [7] and in [8] were 155% (active) and 102% (active), respectively. In addition, the AC50 in [9] and in [11] was 26.4 µM (active) each time. The outcome in [10] and in assay [16] was inactive.
Turning to `COc1cc(NCc2ccc3nc(N)nc(N)c3c2C)cc(OC)c1OC`, the nuclear beta-catenin stimulation in assay [1] (at 10 µM) was 40.4% (active); in [1] (stimulation, at 2 µM), 71.7%. Moreover, the insulin secretion stimulation in assay [2] was 3.6% (inactive). Further, in [3], the viability decrease is 105% (active). The tube area decrease in [4] is 60.1% (active). Moreover, the GLP1 secretion stimulation in assay [5] was 2.9% (inactive). Further, in assay [6], the inhibition of viability was 94.9% (active). The viability decrease (inhibition) is 142% (active) in assay [7] and 70.6% (active) in [8]. Also, the AC50 (as a rule, the concentration giving half of the maximal activity seen) in [9] was 18.7 µM (active); in assay [18], 2.95 µM (active); in assay [11] it was 20.9 µM (active); in assay [15] it was 2.63 µM (active).
